From PubChem BioAssay (NCI)
This is part of a sample that, as a whole, favours compounds with a hit. Of some 79,000 tested, about 15% had one in any assay. A number with no mark means an inactive call. Active and inactive are the calls of the source. Cut-off read from the data, not from the text of the source: active = growth inhibition above about 70%; inactive = the rest.

Experiment: NCI Yeast Anticancer Drug Screen. Data for the wt1 strain (AID 149);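 note: 0% = growth of vehicle-treated wt1 cultures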
Details: S. cerevisiae wt1 strain (SPY 50644) growth inhibition, active compounds read high
Experimental: Growth inhibition of yeast strains with defined genetic alterations is measured as a screen for potential anti-cancer activity. Selected strains with alterations in DNA damage repair or cell cycle control were exposed to compounds and growth inhibition was measured relative to vehicle treated controls. The strain used in this assay is wt1

Compound `O=C1c2ccccc2C(=O)c2sc(Nc3ccccc3Cl)nc21` has a growth inhibition (at 1.2 µM) of -17%, a growth inhibition (at 3.7 µM) of 13% and a growth inhibition (at 11.0 µM) of 58%. For the same compound, the growth inhibition (at 33.0 µM) was 99% (active) and the growth inhibition (at 100.0 µM) was 98% (active).
`COc1ccc(C(OCC2OC(n3cnc4c(=O)n(Cc5ccccc5[N+](=O)[O-])nnc43)C(O)C2O)(c2ccccc2)c2ccc(OC)cc2)cc1` (stereo not given) gave a growth inhibition (at 1.2 µM) of -18%, a growth inhibition (at 3.7 µM) of -11% and a growth inhibition (at 11.0 µM) of -2%. The growth inhibition (at 33.0 µM) was -4% and the growth inhibition (at 100.0 µM) was -2%.
Compound `Nc1ccc(/C=C/c2ccc3cccnc3c2)cc1` has a growth inhibition (at 1.2 µM) of 0%, a growth inhibition (at 3.7 µM) of -1% and a growth inhibition (at 11.0 µM) of -3%. For the same compound, the growth inhibition (at 33.0 µM) was -4% and the growth inhibition (at 100.0 µM) was -7%.
Work on `CCCCCCCC/C=C\CCCCCCCCN` yielded a growth inhibition (at 1.2 µM) of 13%, a growth inhibition (at 3.7 µM) of 17% and a growth inhibition (at 11.0 µM) of 9%. The growth inhibition (at 33.0 µM) was 98% (active) and the growth inhibition (at 100.0 µM) was 98% (active).
Compound `Nc1cccc(-c2cc[cH-]c2)c1.[Fe+2].c1cc[cH-]c1` has a growth inhibition (at 1.2 µM) of -1%, a growth inhibition (at 3.7 µM) of -3% and a growth inhibition (at 11.0 µM) of -3%. It also gave a growth inhibition (at 33.0 µM) of 2% and a growth inhibition (at 100.0 µM) of 50%.
For `CCC(=O)C1=C(O)c2cc(OC)ccc2CC1C(=O)OC` (stereo not given), the growth inhibition (at 1.2 µM) was 0%, the growth inhibition (at 3.7 µM) was 5% and the growth inhibition (at 11.0 µM) was 4%. It also gave a growth inhibition (at 33.0 µM) of 6% and a growth inhibition (at 100.0 µM) of 19%.
In the case of `S=C1C(=Nc2ccccc2)N(c2ccccc2)/C(=N\c2ccccn2)N1c1ccccc1`, the growth inhibition (at 1.2 µM) is reported as -4%, the growth inhibition (at 3.7 µM) is reported as -4% and the growth inhibition (at 11.0 µM) is reported as 21%. The growth inhibition (at 33.0 µM) was 98% (active) and the growth inhibition (at 100.0 µM) was 98% (active).
Compound `CCCCCCCCCCCCCCCCCCNC(=S)/N=C/c1c(O)c2ccccc2[nH]c1=O` has a growth inhibition (at 1.2 µM) of -32%, a growth inhibition (at 3.7 µM) of -6% and a growth inhibition (at 11.0 µM) of -3%. It also gave a growth inhibition (at 33.0 µM) of -3% and a growth inhibition (at 100.0 µM) of -3%.
